Among all 4,900 compounds or so, about 2,100 (43%) were called active.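 Rule for the calls: active = thallium signal inhibited by more than 5 SD of the compound-free buffer control wells, on both duplicate plates; inactive = the rest.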 The set was probably picked from earlier hits. The list is a sample of the results.
target: Potassium channel subfamily K member 9 (Homo sapiens) (UniProt Q9NPC2); assay: KCNK9 potassium channel inhibitors, confirmation, HEK293 cells, thallium flux, duplicate (AID 492992); details: FluxOR thallium flux fluorescence, at 10 µM; stronger effect = higher value;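 for inhibition: 0% = assay buffer control wells without compound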
Sequence (Q9NPC2 whole entry, looked up): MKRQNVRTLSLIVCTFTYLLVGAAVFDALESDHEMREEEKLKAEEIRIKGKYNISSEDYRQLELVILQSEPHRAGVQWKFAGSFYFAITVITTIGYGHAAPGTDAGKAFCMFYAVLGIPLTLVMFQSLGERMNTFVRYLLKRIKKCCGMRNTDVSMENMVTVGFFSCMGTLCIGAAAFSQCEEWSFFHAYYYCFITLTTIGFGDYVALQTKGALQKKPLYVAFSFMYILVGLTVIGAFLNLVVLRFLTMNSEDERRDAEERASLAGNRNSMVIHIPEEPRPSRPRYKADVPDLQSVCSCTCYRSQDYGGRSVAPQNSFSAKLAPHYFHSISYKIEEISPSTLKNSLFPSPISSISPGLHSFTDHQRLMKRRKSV

inhibition, active:
N#Cc1nc(Cc2cccc3ccccc23)oc1NCc1ccc2c(c1)OCO2 45%
O=C(Nn1c(SCc2ccc([N+](=O)[O-])cc2)nc2ccccc2c1=O)c1ccc(F)cc1 65%
CC(C)N(C(=O)CSc1nc(COc2ccccc2)nc2ccccc12)C(C)C 76.5%
Clc1ccc(COn2c(-c3ccc(Cl)cc3Cl)nc3ncccc32)cc1 41%
COC(=O)C1=C(Nc2ccc(C)cc2)C=C(C)C(C(=O)OC)C1c1ccc(F)cc1 (configuration not stated) 36%
Cc1c(C(=O)Nc2ccccn2)oc2ccc(Br)cc12 36%
COc1cc(Cl)c(C)cc1NC(=O)CSc1nnc(-c2ccco2)n1CC(C)C 41.5%
CCOc1ccc(CN(Cc2ccco2)C(c2cccs2)c2nnnn2C(C)(C)C)cc1 (configuration not stated) 60.5%
COc1ccc(NC(=O)CN(C)CC(=O)Nc2cccc(C(F)(F)F)c2)cc1 44.5%
O=C1c2ccccc2S(=O)(=O)N1CC(O)Cn1c2ccccc2c2ccccc21 (configuration not stated) 28%
CCOC(=O)CSc1nc2c(sc(=S)n2CCc2ccccc2)c(=O)n1Cc1ccco1 29.5%
Cc1ccc(CN(N=Nc2nonc2N)c2nonc2N)c(C)c1 68.5%
CCCSc1nc(NCc2ccco2)c2c3c(sc2n1)COC(C)(CC)C3 (configuration not stated) 40%
CCOC(=O)[C@@H]1[C@H]2COc3ccc(Br)cc3[C@H]2N2C(=O)N(c3ccc(Cl)cc3)C(=O)[C@@]12C 56.5%
CCc1ccccc1NC(=O)/C(=C/c1ccccc1)c1ccccc1 37.5%
COc1ccc(OC)c(C(=O)c2coc3ccc(OC)cc23)c1 47%
O=C(Nc1ccccc1[N+](=O)[O-])C1C(c2ccccc2)=C1c1ccccc1 40%
COC(=O)c1cc(NC2c3ccccc3C(=O)N2c2ccc(Cl)cn2)cc(C(=O)OC)c1 (configuration not stated) 29.5%
O=C(CNCCC1=CCCCC1)Nc1ccccc1N1CCCCCC1 51.5%
O=C1c2ccccc2C2=Nc3ccccc3SC(c3ccccc3F)C12 (configuration not stated) 50%
Cc1ccc(NC(=O)c2cc([N+](=O)[O-])ccc2Cl)c(O)c1 58.5%
COc1cccc(NC(=S)N(CCc2c(C)[nH]c3ccccc23)Cc2ccco2)c1 59%
O=C(COC(=O)c1ccccc1)Nc1ccccc1Sc1ccccc1 35%
COc1ccc(C2CC(c3cccs3)=NN2c2ccccc2)cc1 (configuration not stated) 50%
COc1ccc(Nc2ncnc3sc(-c4ccccc4)cc23)c(OC)c1 33.5%
Cc1cccc(C(=O)Nc2ccccc2N2CCN(c3ccc(F)cc3)CC2)c1 40%
Cc1cc(C=O)c(C)n1-c1ccc(NC2CCCCC2)c([N+](=O)[O-])c1 63%
COc1cc(NC(=S)NCCSc2ccc(C)cc2)cc(OC)c1 27%
CCOC(=O)c1cc2sccc2n1Cc1ccc(C#N)cc1 65%
CCOc1ccc(C(C)C)cc1S(=O)(=O)n1nc(C)cc1C 33%
COCCNc1cc(-c2ccccc2)nc2cc(-c3cccc(F)c3)nn12 53.5%
COc1ccc(-c2nc(CCNC(=O)c3ccc(Br)o3)cs2)cc1 28.5%

inhibition, inactive:
FC(F)(F)c1cc(-c2ccco2)nc(NCc2ccc(Cl)cc2)n1
COc1ccc(C2Nc3ccccc3C(=O)N2Cc2ccccc2)cc1Cn1nnc2ccccc21 (configuration not stated)
Cc1[nH]c2ccccc2c1CCN(Cc1cccs1)C(=S)NC(C)(C)C
O=C(Nc1ccc2c(c1)CCC2)c1cccc(S(=O)(=O)Nc2ccccc2Cl)c1
COc1ccc(-c2n[nH]c3c2CN(C(=O)c2ccc(F)cc2)CC3)cc1
COC(=O)Cn1cnc2scc(-c3ccc(C)c(C)c3)c2c1=O
Cc1cc2ccccn2c1C(=O)c1cccc(F)c1
COc1cccc(C(=O)NCCSc2ccc(Br)cc2)c1
COc1cccc(-c2cnc(OC(C)(C)C)nc2OC(C)(C)C)c1
COc1ccc(OC)c(-c2csc(-c3cccs3)n2)c1
COC(=O)c1cccc(C(=O)N2CCCC(Nc3ccc4c(c3)OCCO4)C2)c1 (configuration not stated)
Cc1cc2ccccn2c1C(=O)c1cccc(S(=O)(=O)N2CCOCC2)c1
CC1=CC(C)(C)N(C(=O)CSc2nnc(-c3ccccc3)o2)c2ccc(C)cc21
COc1cc(C2CC(=O)N3CN(Cc4ccccc4)CSC3=C2C#N)ccc1OCc1ccccc1 (configuration not stated)
CC(Oc1ccc2ccccc2c1)C(=O)NNC(=S)NC(=O)c1ccco1 (configuration not stated)
COCCN(C(=S)Nc1cccc(Cl)c1C)C(C)c1ccco1 (configuration not stated)
CC(C)(C)SCCSC1=CC(=O)CC(c2ccccc2)C1 (configuration not stated)
Cc1ccc(C(=O)c2c(NC(=O)c3ccccc3)sc(C)c2C)cc1
COc1cccc(COC(=O)C2CCN(S(=O)(=O)c3ccc(Cl)cc3)CC2)c1OC
Cc1cc(OC(C)C(=O)Nc2ccc(S(=O)(=O)Nc3onc(C)c3C)cc2)cc(C)c1Cl (configuration not stated)
CCCC(=O)n1nc(NCc2ccc(OC)cc2)nc1NCc1ccc(OC)cc1
CCOc1ccc(OCc2ccc(C(=O)Nc3cccc(C)n3)o2)cc1
COc1ccc(/C=C2\CCc3ccccc3C2=O)c(OC)c1OC
COc1cc(Cl)ccc1OCc1cc(C(=O)N2CC[C@@H]3CCCC[C@H]3C2)no1
Cc1ccccc1N1CCN(Cc2nc(Cc3ccccc3F)no2)CC1
CCCCNC(=S)N/N=C1\CCCCc2ccccc21
CN(CCOc1ccccc1)C(=O)c1cc(COc2c(F)cccc2F)on1
COc1cc(C(CCN2CCN(c3ccccc3)CC2)c2c(OC)cc(OC)c3ccc(=O)oc23)cc(OC)c1OC (configuration not stated)
O=C1CC(c2ccccc2)=NN1c1ccc([N+](=O)[O-])cc1
CCOC(=O)N/N=C/c1cn(Cc2ccccc2Cl)c2ccccc12
